For 32 compounds, growth results are on record in PubChem BioAssay (NCI).

Each structure is given as a SMILES string. Several values for one entry are separate records, joined by “and”; a condition that tells them apart may be missing. Equal values may be shown once. This is part of a sample that, as a whole, favours compounds with a hit. Of some 83,000 tested, about 20% had one in any assay.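 Negative percent growth values reflect cell death: -40 means 40% of the cells present at the start died, and -100 means all died.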 A number with no mark means an inactive call. Activity calls are given as the source filed them. The calls were made as follows: active = growth percent below 10; inactive = the rest. Where a SMILES comes first, the peptide text is derived from it. The star is where a group is joined. Trt = c1ccc(C(c2ccccc2)(c2ccccc2)*)cc1; Cbz = O=C(OCc1ccccc1)*

One test relates to T-47D breast. Description: NCI-60 one-dose screen, 48 h (100 = growth as untreated, 0 = no growth, -100 = all killed). As to conditions: 10 µM.
As for `O=C(Nc1c(Cl)cccc1Cl)Oc1cccc2cccnc12`, the growth is 30.2%.
Same read-out and setting: for `O=C(Nc1cccc(Br)c1)Oc1cccc2cccnc12` the value was 92%; for `COc1ccc(-c2cscc2N)cc1`, 60%.
On the same count and under the same terms, with `CN(C)C(=O)c1ccc(SC(=S)NCc2ccccc2)cc1` the figure was 90%; with `O=C(O)c1c(Cl)c(Cl)c(Cl)c(Cl)c1-c1c2cc(I)c(=O)c(I)c-2oc2c(I)c(O)c(I)cc12`, 110% and 85.9% and 95.8%.

The same test, now with this note: 10 µM unless noted.
Turning to `CCCCCCCCCCCCCCCCCCOP(=O)([O-])OC1CC[N+](C)(C)CC1`, the growth is -18.4% (active) and 2.5% (active).
Consider `Cn1c2ccccc2c2nnc(N/N=C/c3ccccn3)nc21`, for which the growth is 19.2%.
Same read-out and setting: with `O=[N+]([O-])c1ccc2c(N=Nc3ccc4ccccc4c3O)c(O)cc(S(=O)(=O)O)c2c1` the figure was 96.1%.
For the compound `CCC(CCCN(CC)CCc1ccccc1)OC(=O)c1cc(OC)c(OC)c(OC)c1` (configuration not stated), the growth is 77.8%.
Same read-out and setting: with `O=C1c2ccccc2C(=O)N1c1ccccc1` the figure was 95.7%.
Same read-out and setting: with `COC(=O)C(CSC(c1ccccc1)(c1ccccc1)c1ccccc1)NC(=O)C(CC(N)=O)NC(=O)OCc1ccccc1` (stereo not drawn) (Cbz-Asn-Cys(Trt)-OMe; configuration not given here) the figure was -0.975% (active).
Take `O=C(Nc1ccccc1)c1cc(Cl)ccc1O`: the growth is 23.4%.
Same read-out and setting: with `CC1OC(OC2C(OC3CCC4(C)C(CCC5(C)C4CC=C4C6CC(C)(C)CCC6(CO)C(O)CC45C)C3(C)C)OC(C(=O)O)C(OC3OC(COC4OC(CO)C(O)C(O)C4O)C(O)C(O)C3O)C2O)C(O)C(O)C1O` (configuration not stated) the figure was -72.7% (active); with `C[N+](C)=c1ccc2nc3c(cc(NCCCNc4cc5oc6cc(=[N+](C)C)ccc-6nc5c5ccccc45)c4ccccc43)oc-2c1`, 46.2%.
On the same count and under the same terms, for `CCC(CC)COC(=O)c1ccc(O)c(O)c1` the value was 43.6%; for `O=C(Nc1ccc(F)cc1)ON=C1CCCCC1`, 79% [100 µM].
In the case of `CC1=CC(O)C2CC1C2(C)C` (configuration not stated), the growth is 96% and 106%.
For the compound `CCN(CC)CCOc1ccc(-c2nc3cc(Cl)ccc3s2)cc1`, the growth was 22%.
In the case of `CC(=O)ON=C1C=CC(=C(C#N)c2ccccc2)C=C1`, the growth is 42.3%.
On to `O=C1c2ccccc2C(=O)c2sc(Nc3cccc(Cl)c3)nc21`, for which the growth is 16%.
Turning to `Cc1ccnc(NC(c2ccccc2)c2ccc3cccnc3c2O)c1` (configuration not stated), the growth is 54.7%.
`Oc1c(Br)cc(Cl)cc1C(c1cc(Cl)cc(Br)c1O)C(Cl)(Cl)Cl`: the growth is 28.9%.
On the same count and under the same terms, for `CC(=O)Nc1cccc2cc(O)ccc12` the value was 97% and 103%.
Take `Cc1cc(N)c2ccccc2[n+]1CCCCCCCCCC[n+]1c(C)cc(N)c2ccccc21`: the growth is 5.34% (active) and -12.1% (active).
The same measure, in the same setting: for `N#CSCc1ccc(Cl)c(CSC#N)c1` the value was 57.5%; for `CNc1ccc(N)cc1`, 119%; for `COc1cc(NS(C)(=O)=O)ccc1Nc1c2ccccc2nc2ccccc12`, 23.1% [2.5 µM].
On the same count and under the same terms, with `O=C(O)c1ccc2c3c(ncnc13)-c1ccccc1C2=O` the figure was 101%; with `CCC(=O)Sc1ccccc1C(=O)Nc1ccc(Cl)cc1`, 45.1%; with `COc1ccc2nc3cc(Cl)ccc3c(NCCNc3c4ccc(Cl)cc4nc4ccc(OC)cc34)c2c1`, -64.4% (active).
Same read-out and setting: for `N[C@H](C(=O)O)[C@@H]1CC(Cl)=NO1` the value was 37.4% [20 µM]; for `CCOC(=O)c1c(C)[nH]c(CO)c1C`, 93.5%.
